Assay [1] addresses Cytochrome P450 2D6 (Homo sapiens) (UniProt P10635). Briefly: Cytochrome P450 family 2 subfamily D member 6 (CYP2D6) small molecule antagonists: luciferase biochemical (cell-free) qHTS assay (AID 1645840; active = well fitted curve in the direction sought with a large enough effect in the repeat runs; an effect the other way counts as inactive or inconclusive; note: potency is the fitted concentration of half-maximal effect; nearly all actives have a fitted effect of over 55% in size). In outline: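 P450-Glo CYP2D6 system: proluciferin substrate converted by enzyme to luciferin, read by luminescence proportional to activity. Enzyme-substrate mix with compound 10 min at room temperature, then NADPH regeneration 1 h before detection reagent.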

Assay [2] concerns the target Cytochrome P450 2C9 (Homo sapiens) (UniProt P11712). Briefly: Cytochrome P450 family 2 subfamily C member 9 (CYP2C9) small molecule antagonists: luciferase biochemical (cell-free) qHTS assay (AID 1645842; active = well fitted curve in the direction sought with a large enough effect in the repeat runs; an effect the other way counts as inactive or inconclusive; note: potency is the fitted concentration of half-maximal effect; nearly all actives have a fitted effect of over 55% in size). In outline:
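P450-Glo CYP2C9 system: proluciferin substrate with enzyme in mix containing 0.4% BSA, 10 min at room temperature, then NADPH regeneration solution added and incubated 1 h at 37C. Detection reagent stopped reaction; luminescence read after 20 min as RLU.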

Assay [3] in a line: Primary fluorescence-based thiol-reactive (MSTI) qHTS assay for identification of artifact compounds. (AID 1845221). Note: nearly all actives have a fitted effect of over 65% in size. Note: potency is the fitted concentration of half-maximal effect. In outline:
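In PBS pH 7.4 with 2% DMSO, each compound met 4 uM MSTI for one hour at ambient temperature, shielded from light, before fluorescence detection.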

For assay [4], the system named is CAOV3. Briefly: Primary qHTS to identify gynecologic anti-cancer compounds using libraries of approved drugs and bioactive compounds (AID 1345084). Note: nearly all actives have a fitted effect of over 55% in size. Note: potency is the fitted concentration of half-maximal effect. The conditions noted are these: Gynecologic cancer cell panel viability, ATPlite luminescence, 48 h; series mostly up to 57.5 µM. A digest of the protocol:
(§1)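 Five-concentration response, 48 h; readout is ATP-driven luciferase luminescence.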

In assay [5] the test system is PA-1. The assay is described as above. The conditions noted are these: Gynecologic cancer cell panel viability, ATPlite luminescence, 48 h; series mostly up to 57.5 µM. In outline: as §1
The test system of assay [6] is SKOV3. Described as above. The conditions noted are these: Gynecologic cancer cell panel viability, ATPlite luminescence, 48 h; series mostly up to 57.5 µM. A digest of the protocol: as §1
A short description of assay [7]: Confirmatory screen GU Rhodamine qHTS for Zika virus inhibitors qHTS (AID 1347157). Note: potency is the fitted concentration of half-maximal effect; nearly all actives have a fitted effect of over 70% in size. In outline:
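Noncovalent NS2B hydrophilic domain/NS3 protease complex (25 nM final) in 10 mM Tris-HCl pH 8.0, 0.01% Tween 20, preincubated 15 min with compounds (up to 114 microM), then 1.5 microM Rhodamine110 substrate. Fluorescence change over 15 min fitted to 4-parameter Hill.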

Assay [8] deals with Zika virus NS2B-NS3 protease (unlinked complex). Briefly: Primary screen GU Rhodamine qHTS for Zika virus inhibitors: Unlinked NS2B-NS3 protease assay (AID 1347159). For activity change, negative = inhibition: % is set by controls: 0 for no effect and ±100 for the full control effect. Note: nearly all actives have a fitted effect of over 60% in size. Note: potency is the fitted concentration of half-maximal effect. In outline:
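Unlinked NS2B/NS3, 25 nM; Rhod110 peptide, 1.5 microM; compounds, up to 114 microM. Reaction run 15 min at RT in 10 mM Tris-HCl pH 8.0, 0.01% Tween 20; kinetic fluorescence change fitted with a 4-parameter Hill model.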

Assay [9] deals with Zika virus NS2B-NS3 protease (linked construct). Briefly: 384 well plate NINDS Rhodamine confirmatory qHTS for Zika virus inhibitors (AID 1347164).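 For activity change, negative = inhibition: top concentration of the series differs between compounds; plate controls were no-inhibitor control for no effect and no-enzyme control for full effect.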 Note: nearly all actives have a fitted effect of over 65% in size. Note: potency is the fitted concentration of half-maximal effect. A digest of the protocol: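 Compounds are incubated about 15 minutes with linked protease (5, 30 or 60 nM final). Rhodamine 110-tagged Ac-LKRR substrate (10 microM final) is added and fluorescence measured after 25 minutes.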
Assay [10] is described as follows: Tertiary RLuc qRT-PCR qHTS assay for Zika virus inhibitors (AID 1347169). Note: potency is the fitted concentration of half-maximal effect; nearly all actives have a fitted effect of over 55% in size. In outline:
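Orthogonal cell-based infection assay using recombinant ZIKV-RLuc (Cambodian) in Vero cells; compound added prior to virus at MOI 1-2. Incubation lasts 48-72 hrs at 37 degrees C before live-cell Renilla substrate is added and luminescence measured.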

The test system of assay [11] is NIH3T3. Briefly: Cytotoxic Profiling of Annotated Libraries Using Quantitative High-Throughput Screening (AID 1296008). For max response: % is set by controls: 0 for no effect and ±100 for the full control effect. Note: nearly all actives have a fitted effect of over 60% in size. Note: potency is the fitted concentration of half-maximal effect. The note with it: Five cell lines viability, CellTiter-Glo ATP luminescence, 48-72 h; max response: stronger effect = lower value. In outline:
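Cells exposed to compounds for 48 or 72 hr at 37 degrees Celsius. Viability read as ATP-coupled luminescence with CellTiter-Glo after 10 min at room temperature.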

Assay [12] in a line: P-glycoprotein substrates identified in KB-8-5-11 adenocarcinoma cell line, qHTS therapeutic library screen (AID 1346987). Note: nearly all actives have a fitted effect of over 65% in size. Note: potency is the fitted concentration of half-maximal effect. In outline: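 Human cervical adenocarcinoma KB-8-5-11 cells, selected in colchicine to over-express P-gp and assayed without it, were exposed for 72 h to titrated compounds. An ATP-based luminescent viability signal gave AC50.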
Assay [13] has as its target Catechol O-methyltransferase (Homo sapiens) (UniProt P21964). Briefly: Confirmatory Screen for Target Class Profiling of Small Molecule Inhibitors of Methyltransferases (AID 1745852). For activity change, negative = inhibition: % is set by controls: 0 for no effect and ±100 for the full control effect. The conditions noted are these: MTase-Glo luminescence, SAH detection, recombinant enzyme; measured here: COMT max response; stronger effect = lower value.
The target in assay [14] is Guanidinoacetate N-methyltransferase (Homo sapiens) (UniProt Q14353). Described as above. The note with it: activity change, negative = inhibition: at 57.3 µM (top of the series) unless noted.
The target in assay [15] is Nicotinamide N-methyltransferase (Homo sapiens) (UniProt P40261). Described as above. The conditions noted are these: MTase-Glo luminescence, SAH detection, recombinant enzyme; measured here: NNMT max response; stronger effect = lower value.
Assay [16] addresses Phenylethanolamine N-methyltransferase (Homo sapiens) (UniProt P11086). The assay is described as above. The note with it: MTase-Glo luminescence, SAH detection, recombinant enzyme; measured here: PNMT max response; stronger effect = lower value.
A short description of assay [17]: P-glycoprotein substrates identified in KB-3-1 adenocarcinoma cell line, qHTS therapeutic library screen (AID 1346986).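 Note: potency is the fitted concentration of half-maximal effect; potency is for cytotoxicity meaning loss of cell viability; nearly all actives have a fitted effect of over 60% in size.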 A digest of the protocol:
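Viability by CellTiter-Glo after 72 h compound exposure at 37 degree C, 5% CO2. Cytotoxic call: curve class -1.1 to -2.4, maximum response >50%, AC50 < 10 uM, compared across KB-3-1 and P-gp-overexpressing KB-8-5-11.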

Assay [18] can be described thus: qHTS to identify inhibitors of the type 1 interferon - major histocompatibility complex class I in skeletal muscle: primary screen against the NCATS Mechanism Interrogation Plate v5.0 (MIPE) Libary (AID 1347411).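 For activity change, negative = inhibition: plate controls were vehicle for no effect and reference inhibitor for full effect.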 Note: nearly all actives have a fitted effect of over 65% in size. Note: potency is the fitted concentration of half-maximal effect. A digest of the protocol:
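IFN-beta-driven (4 ng/ml) HLA-B-HiBit expression in CRISPR-tagged C25cl48 myoblasts; compounds 11-pt, 1:3, max 46 uM, 24 hr exposure; lytic NanoLuc complementation luminescence.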

Molecules are shown by their SMILES. Records with an inconclusive call do not appear. Active and inactive are the calls of the source. Unless noted, calls come from the whole dose curve; as a rule, active = well fitted curve in the direction sought with a large enough effect; inconclusive = small, poorly fitted or top-dose-only effect, or another doubt; inactive = no such curve, though single readings can be large; an effect the other way counts as inactive or inconclusive.

We go through 16 compounds from PubChem BioAssay (NCATS).

Sequence of Cytochrome P450 2C9 (Homo sapiens) (P11712 whole entry, looked up): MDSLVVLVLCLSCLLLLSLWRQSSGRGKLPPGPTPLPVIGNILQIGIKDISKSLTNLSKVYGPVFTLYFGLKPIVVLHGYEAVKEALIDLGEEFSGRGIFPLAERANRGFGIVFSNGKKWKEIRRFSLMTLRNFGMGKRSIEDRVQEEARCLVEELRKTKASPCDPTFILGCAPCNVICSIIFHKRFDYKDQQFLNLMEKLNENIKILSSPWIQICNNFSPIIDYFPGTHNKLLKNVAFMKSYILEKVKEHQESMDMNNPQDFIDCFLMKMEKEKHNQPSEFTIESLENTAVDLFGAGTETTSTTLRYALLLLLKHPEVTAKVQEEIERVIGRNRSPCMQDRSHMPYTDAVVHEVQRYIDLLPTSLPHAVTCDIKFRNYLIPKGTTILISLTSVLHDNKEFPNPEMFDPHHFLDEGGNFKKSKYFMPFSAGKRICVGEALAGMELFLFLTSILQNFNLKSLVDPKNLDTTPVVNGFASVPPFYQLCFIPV
Sequence of Cytochrome P450 2D6 (Homo sapiens) (P10635 whole entry, looked up): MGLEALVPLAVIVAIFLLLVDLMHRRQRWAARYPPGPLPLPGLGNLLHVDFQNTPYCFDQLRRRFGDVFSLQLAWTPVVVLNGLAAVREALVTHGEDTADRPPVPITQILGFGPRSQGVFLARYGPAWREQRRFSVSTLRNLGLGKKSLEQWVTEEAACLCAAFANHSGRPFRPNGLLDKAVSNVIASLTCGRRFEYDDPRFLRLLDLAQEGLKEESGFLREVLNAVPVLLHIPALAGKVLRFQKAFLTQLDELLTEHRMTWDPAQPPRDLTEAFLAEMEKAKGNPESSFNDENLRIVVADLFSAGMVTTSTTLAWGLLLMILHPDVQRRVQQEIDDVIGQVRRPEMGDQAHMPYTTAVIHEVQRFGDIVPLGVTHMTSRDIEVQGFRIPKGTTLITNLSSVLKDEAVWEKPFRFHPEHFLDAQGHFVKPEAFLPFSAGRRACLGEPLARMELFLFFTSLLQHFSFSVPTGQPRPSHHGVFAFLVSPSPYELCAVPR
Sequence of Phenylethanolamine N-methyltransferase (Homo sapiens) (P11086 whole entry, looked up): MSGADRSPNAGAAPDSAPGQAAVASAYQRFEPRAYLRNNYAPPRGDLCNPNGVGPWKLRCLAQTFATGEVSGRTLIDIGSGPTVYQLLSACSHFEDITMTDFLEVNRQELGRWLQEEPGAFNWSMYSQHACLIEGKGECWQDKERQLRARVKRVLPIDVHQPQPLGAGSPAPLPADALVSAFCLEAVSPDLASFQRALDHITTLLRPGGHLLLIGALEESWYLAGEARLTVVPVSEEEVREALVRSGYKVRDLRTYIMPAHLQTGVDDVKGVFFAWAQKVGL
Sequence of Catechol O-methyltransferase (Homo sapiens) (P21964 whole entry, looked up): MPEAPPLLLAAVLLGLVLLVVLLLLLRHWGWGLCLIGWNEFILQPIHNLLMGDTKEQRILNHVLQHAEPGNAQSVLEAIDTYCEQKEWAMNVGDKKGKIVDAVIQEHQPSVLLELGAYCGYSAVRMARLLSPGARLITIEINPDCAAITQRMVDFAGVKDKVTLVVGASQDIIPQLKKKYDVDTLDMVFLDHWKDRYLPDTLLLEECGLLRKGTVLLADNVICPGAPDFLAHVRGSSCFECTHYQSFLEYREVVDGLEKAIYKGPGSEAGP
Sequence of Nicotinamide N-methyltransferase (Homo sapiens) (P40261 whole entry, looked up): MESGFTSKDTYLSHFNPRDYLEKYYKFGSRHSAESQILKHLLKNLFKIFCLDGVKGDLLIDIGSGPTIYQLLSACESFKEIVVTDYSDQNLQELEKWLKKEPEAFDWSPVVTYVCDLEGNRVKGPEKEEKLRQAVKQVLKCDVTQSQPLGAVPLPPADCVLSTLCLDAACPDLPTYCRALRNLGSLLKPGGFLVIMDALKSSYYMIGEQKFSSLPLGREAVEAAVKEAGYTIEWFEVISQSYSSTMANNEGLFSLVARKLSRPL

Regarding `Cc1nnsc1C(=O)Nc1ccc(-n2nc(C(F)(F)F)cc2C(F)(F)F)cc1`, the figures for the Potency in [1] and in assay [2] were 10.7 µM (active) and 15.1 µM (active), respectively. Further, the Potency entry in assay [3], in assay [4], in [5] and in assay [6] was “inactive” throughout.
With `CN(CC(=O)N(Cc1ccc(C2CCCCC2)cc1)c1ccc(C(=O)O)cc1)S(=O)(=O)c1c(F)c(F)c(F)c(F)c1F`, the Potency in [7] is 3.5 µM (active); in assay [8], 2.51 µM (active); in [10] it was 7.39 µM (active); in assay [2], 16.9 µM (active); in [11] it was 6.51 µM (active); in [4] it was 25.1 µM (active). The Potency in [6] was 31.6 µM (active). In addition, the activity change, negative = inhibition in [9] is -179% [at 100 µM] (inactive). In assay [3], the Potency entry is “inactive”.
For the compound `C=C1[C@@H](C2=CC(=O)OC2)CC[C@@]2(O)[C@@H]1CC1[C@H]2CC[C@@H]2C[C@@H](O[C@H]3O[C@@H](C)[C@@H](O[C@@H]4O[C@H](CO[C@@H]5O[C@H](CO)[C@@H](O)[C@H](O)[C@H]5O)[C@@H](O)[C@H](O)[C@H]4O)[C@H](OC)[C@H]3O)CC[C@]12C` (some centres not stated), the Potency in assay [12] was 3.48 µM (active). Moreover, the Potency result in [8] was “inactive”. Moreover, the outcome in assay [11] was “inactive”.
With `C=C1[C@@H](C)[C@H]2[C@H](Cc3c[nH]c4ccccc34)NC(=O)[C@]23C(=O)/C=C/C(=O)[C@H](O)/C(C)=C\[C@@H](C)C/C=C/[C@H]3[C@@H]1O`, the Potency entry in assay [12], in assay [3], in [4] and in [5] was “inactive” in each case. Moreover, the Potency in assay [11] is 3.55 µM (active).
For `COc1c(N2CC3CCCNC3C2)c(F)cc2c(=O)c(C(=O)O)cn(C3CC3)c12` (configuration not stated), the Potency entry in assay [3], in assay [4], in [5] and in assay [6] was “inactive” in each case.
On to `Cc1ccn(-c2cc(Cl)ccc2[C@@H](Oc2cc(-c3ccc(C[C@H](N)C(=O)O)cc3)nc(N)n2)C(F)(F)F)n1`, for which the results for the Potency in assay [7], in assay [9] and in [10] were 22.1 µM (active), 28.2 µM (active) and 20.8 µM (active), respectively. Moreover, the activity in assay [13] was -0.316%; in [15], -31.2%; in assay [16], -1.43%. Besides, in [14], the activity change, negative = inhibition turned out to be 0%. For the same compound, the Potency entry in assay [3], in assay [4], in assay [5] and in assay [6] was “inactive” each time.
As to `C[N+]1(C)[C@@H]2CC[C@H]1CC(OC(=O)C(O)c1ccccc1)C2` (some centres not stated), the Potency entry in assay [4], in assay [5] and in [6] was “inactive” in each case.
On to `Cc1cc2nc(NCCCO)n(CC(=O)c3cc(C(C)(C)C)c(O)c(C(C)(C)C)c3)c2cc1C`, for which the Potency in [12] was 18.4 µM (active); in assay [2] it was 13.5 µM (active). Besides, the Potency entry in assay [8], in assay [4] and in assay [5] was “inactive” throughout.
On to `C=CC(=O)Nc1cc(Nc2nccc(-c3cn(C)c4ccccc34)n2)c(OC)cc1N(C)CCN(C)C`, for which the Potency was 10.3 µM (active) in [17]; 11.6 µM (active) in [12]; 8.29 µM (active) in [18]; 23.9 µM (active) in assay [1]; 25.1 µM (active) in [5]. Also, the Potency result in [8] was “inactive”.
Take `COc1ccc(CNC(=O)Nc2ncc([N+](=O)[O-])s2)cc1`: the Potency in [12] was 23.1 µM (active); in assay [18] it was 18.6 µM (active); in assay [2], 7.56 µM (active). Also, the Potency entry in assay [4] and in [6] was “inactive” each time.
As for `COc1ccc(NS(=O)(=O)c2sc3ccc(Cl)cc3c2C)cc1N1CCNCC1`, the Potency entry in assay [8], in assay [4], in [5] and in assay [6] was “inactive” throughout. Also, the Potency in assay [1] was 23.9 µM (active).
Regarding `Cc1cc(CS(=O)(=O)c2ccccc2)cc(OCc2ccc(CN3CCC[C@@H]3CO)cc2)c1`, the Potency result in assay [18] and in assay [3] was “inactive” each time. Besides, the Potency in assay [11] was 20.6 µM (active).
In the case of `CCS(=O)(=O)N(Cc1cccnc1)c1cccc(-c2ccc(C#N)cc2)c1`, the Potency is 23.1 µM (active) in [12] and 9.52 µM (active) in assay [2]. The Potency entry in [8], in assay [3], in [4] and in [5] was “inactive” each time. Further, the max response in [11] was -19.5% (inactive).
As for `CC(=O)C1=C(O)C2c3c[nH]c4cccc(c34)CC2C(C)(C)N(C)C1=O` (configuration not stated), the Potency in assay [12] is 9.2 µM (active); in assay [3], 3.36 µM (active). Further, the Potency result in [8], in assay [4] and in assay [6] was “inactive” in each case.
Regarding `COCCNCc1ccc(-c2cc3nccc(Oc4ccc(NC(=S)NC(=O)Cc5ccc(F)cc5)cc4F)c3s2)nc1`, the Potency in [17] is 23.1 µM (active); in assay [12] it was 16.4 µM (active); in assay [18], 8.29 µM (active); in assay [11], 6.51 µM (active); in assay [5], 31.6 µM (active).
As for `N#C[C@@H]1C[C@@H]2C[C@@H]2N1C(=O)[C@@H](N)C12CC3CC(CC(O)(C3)C1)C2`, the Potency result in assay [18], in assay [3], in [4], in assay [5] and in assay [6] was “inactive” throughout.
